Assay results reported in the supplement of paper PMC8728848.
Shown is part of a subset that was picked to be rich in the strongest signals.

Columns and labels:
Test in all cases: glycan array binding signal (z-score within array); higher = stronger binding
Details in all cases: glycan notation: IUPAC condensed, linker removed; mutation: D325A
[1] = molecular target: Fuc(a1-2)Gal(b1-3)GalNAc(b1-4)[Neu5Ac(a2-3)]Gal(b1-4)Glc
In short: (§1)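 From the Consortium for Functional Glycomics database, 3228 arrays were curated, keeping only those whose protein sequence was available. Binding is given as a within-array Z-score averaged across arrays sharing a protein sequence and across linkers. Negative Z-scores can be read as non-binding.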

[2] = molecular target: Fuc(a1-2)Gal(b1-3)GlcNAc
In short: as §1

[3] = molecular target: Fuc(a1-2)Gal(b1-4)GlcNAc(b1-3)Gal(b1-4)GlcNAc
In short: as §1

[4] = molecular target: Fuc(a1-2)[Gal(a1-3)]Gal(b1-4)Glc
In short: as §1

[5] = molecular target: Fuc(a1-2)[GalNAc(b1-3)]Gal
In short: as §1

[6] = molecular target: Fuc(a1-3)[Gal3S(b1-4)]Glc6S
In short: as §1

[7] = molecular target: Fuc(a1-3)[Gal3S(b1-4)]GlcNAc
In short: as §1

[8] = molecular target: Gal(a1-3)GalNAc
In short: as §1

[9] = molecular target: Gal(b1-3)GlcNAc(b1-3)Gal(b1-4)GlcNAc
In short: as §1

[10] = molecular target: Gal(b1-4)GlcNAc(b1-2)Man(a1-3)[Gal(b1-4)GlcNAc(b1-2)Man(a1-6)]Man(b1-4)GlcNAc(b1-4)GlcNAc
In short: as §1

[11] = molecular target: Gal(b1-4)GlcNAc(b1-3)Gal(b1-3)GlcNAc
In short: as §1

[12] = molecular target: Gal3S(b1-3)GalNAc
In short: as §1

[13] = molecular target: Gal4S6S(b1-4)GlcNAc
In short: as §1

[14] = molecular target: GlcA(b1-6)Gal
In short: as §1

[15] = molecular target: GlcNAc(b1-4)Gal(b1-4)GlcNAc
In short: as §1

[16] = molecular target: Man(a1-2)Man(a1-2)Man(a1-3)Man
In short: as §1

[17] = molecular target: Man(a1-2)Man(a1-3)[Man(a1-2)Man(a1-6)]Man(a1-6)[Man(a1-2)Man(a1-2)Man(a1-3)]Man
In short: as §1

[18] = molecular target: Man(a1-2)Man(a1-6)[Man(a1-3)]Man(a1-6)[Man(a1-2)Man(a1-2)Man(a1-3)]Man
In short: as §1

[19] = molecular target: Man(a1-3)[Man(a1-6)]Man(a1-6)[Man(a1-2)Man(a1-3)]Man(b1-4)GlcNAc(b1-4)GlcNAc
In short: as §1

[20] = molecular target: Man(a1-3)[Man(a1-6)]Man(a1-6)[Man(a1-3)]Man
In short: as §1

[21] = molecular target: Neu5Gc(a2-3)Gal(b1-4)[Fuc(a1-3)]GlcNAc
In short: as §1

B1: Surfactant Protein D (Human); Neck + Carbohydrate Recognition Domain (NCRD) (Homo sapiens) (protein)
chain: MLLFLLSALVLLTQPLGYLEAEMKTYSHRTMPSACTLVMCSSVESGLPGRDRDGREGPRGEKGDPGLPGAAGQAGMPGQAGPVGPKGDNGSVGEPGPKGDTGPSGPPGPPGVPGPAGREGALGKQGNIGPQGKPGPKGEAGPKGEVGAPGMQGSAGARGLAGPKGERGVPGERGVPGNTGAAGSAGAMGPQGSPGARGPPGLKGDKGIPGDKGAKGESGLPDVASLRQQVEALQGQVQHLQAAFSQYKKVELFPNGQSVGEKIFKTAQFVKPFTEAQLLCTQAGGQLASPRSAAENAALQQLVVAKNEAAFLSMTDSKTEGKFTYPTGESLVYSNWAPGEPNDAGGSEDCVEIFTNGKWNDRACGEKRLVVCEF
- glycan array binding signal (z-score) [1]: -0.163
- glycan array binding signal (z-score) [2]: -0.276
- glycan array binding signal (z-score) [3]: -0.226
- glycan array binding signal (z-score) [4]: -0.272
- glycan array binding signal (z-score) [5]: -0.268
- glycan array binding signal (z-score) [6]: -0.246
- glycan array binding signal (z-score) [7]: -0.269
- glycan array binding signal (z-score) [8]: -0.164
- glycan array binding signal (z-score) [9]: -0.267
- glycan array binding signal (z-score) [10]: -0.273
- glycan array binding signal (z-score) [11]: -0.269
- glycan array binding signal (z-score) [12]: -0.274
- glycan array binding signal (z-score) [13]: -0.275
- glycan array binding signal (z-score) [14]: -0.26
- glycan array binding signal (z-score) [15]: -0.128
- glycan array binding signal (z-score) [16]: 5.67
- glycan array binding signal (z-score) [17]: 5.16
- glycan array binding signal (z-score) [18]: 4.8
- glycan array binding signal (z-score) [19]: 4.71
- glycan array binding signal (z-score) [20]: 4.73
- glycan array binding signal (z-score) [21]: -0.27
